LYPLA1 inh – LYPLA1 inhibitors, primary screen, counter-screen for PME1 inhibitor project, biochemical, fluorescence polarization, FP-Rh probe ABPP; recombinant LYPLA1; inhibition, % at 5.9 µM; 0.16% of 320,000 active;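 active means inhibition above the mean of all tested compounds plus 3 SD, set per campaign, cut at about 14% in these data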;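 further: inhibitors block serine hydrolase probe labeling of LYPLA1 so polarization falls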
Target sequence (O75608 whole entry, looked up): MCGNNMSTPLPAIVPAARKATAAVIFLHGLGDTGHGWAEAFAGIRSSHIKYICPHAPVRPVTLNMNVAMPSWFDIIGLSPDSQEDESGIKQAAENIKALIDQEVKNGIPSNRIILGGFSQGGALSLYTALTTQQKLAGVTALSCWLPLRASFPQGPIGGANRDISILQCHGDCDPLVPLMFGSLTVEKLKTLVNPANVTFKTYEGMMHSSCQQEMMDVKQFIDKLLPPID
EBNA-1 inh – EBNA-1 DNA-binding inhibitors, primary screen, biochemical, fluorescence polarization | 0.34% of 300,000 active | inhibition, % at 14.8 µM; in the data active means inhibition above about 28%
GSTO1 counter – inhibitors of recombinant GSTO1, primary screen, counter-screen for RBBP9 inhibitor project, biochemical, fluorescence polarization. Glutathione S-transferase omega-1 (Homo sapiens), P78417. activity-based probe fluorescence polarization. inhibition, % at 5.96 µM. 1.1% of 300,000 active;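 active means inhibition above the campaign mean inhibition plus 3 SD, cut at about 35% in these data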
LYPLA2 inh – LYPLA2 inhibitors, primary screen, counter-screen for PME1 inhibitor project, biochemical, fluorescence polarization, FP-Rh probe ABPP; inhibition, % at 5.9 µM; recombinant LYPLA2; Acyl-protein thioesterase 2 (Homo sapiens), O95372; 0.38% of 320,000 active;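 active means inhibition above the screen-wide mean plus 3 SD, limit set per campaign, cut at about 26% in these data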
ZTA DNA inh – ZTA (EBV) inhibition in EBNA-1 counter-screen; ZTA-DNA binding, fluorescence polarization; inhibition, % at 11 µM; AID 2234; 0.15% of 320,000 active; in the data active means inhibition above about 33%
PAD4 inh – human PAD4 inhibitors, primary screen, biochemical, fluorescence polarization, 1536-well format | Protein-arginine deiminase type-4 (Homo sapiens), Q9UM07 | recombinant PAD4, RCA probe fluorescence polarization | inhibition, % at 6.36 µM | 0.41% of 330,000 active;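 active means percent inhibition above a cutoff equal to the mean of all tested compounds plus 3 SD, cut at about 15% in these data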
GSTO1 confirm – GSTO1 inhibitor hit confirmation, counter-screen for RBBP9 inhibitor project, biochemical, fluorescence polarization, triplicate; shares compounds with GSTO1 counter; recombinant GSTO1, probe fluorescence polarization; inhibition, % at 5.96 µM; 54% of 2,400 active; AID 2176, 2009;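 active means inhibition above the primary screen's cutoff, its mean inhibition plus 3 SD, cut at about 35% in these data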;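 further: loss of polarization as inhibitors block binding of rhodamine sulfonate ester activity probe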
GSTO1 recomb ABPP – inhibitors of purified human GSTO1, late-stage follow-up, biochemical, gel ABPP, SE-Rh probe, percent inhibition. recombinant GSTO1, gel ABPP SE-Rh probe fluorescence. 30% of 130 active. inhibition, % at 1 µM. AID 463110, 2010. shares compounds with GSTO1 counter;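 active means inhibition of the enzyme GSTO1 above about 75%, limit read from the data; inactive means inhibition below that limit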
Each line names hits and unclear results; the compound was inactive in the other large screens (follow-up assays come after a bar, where shown); ! = not active in a repeat. Rows were chosen to be rich in hits. Some 1.7% of all compounds tested hit in one or more screens of this group.

COCCCn1c(N)c(C(=O)NCc2ccco2)c2nc3ccccc3nc21	GSTO1 counter 76 | GSTO1 confirm inactive
CCN1CCN(Cc2cc3c(cc2[N+](=O)[O-])OCO3)CC1	GSTO1 counter 38 | GSTO1 confirm inactive
COP(=O)(OC)C(O)C(Cl)(Cl)Cl (stereo not given)	GSTO1 counter 44 | GSTO1 confirm inactive
O=c1[nH]c2ccccc2o1	none
COc1ccc(NC(=O)c2cc([N+](=O)[O-])ccc2N2CCNCC2)cc1	none
CN1CCc2cc(O)cc3c2[C@H]1Cc1ccc(O)c(O)c1-3	GSTO1 counter 99 | GSTO1 confirm inactive
COC1C(OC(=O)c2ccc(C)[nH]2)C(O)C(Oc2ccc3c(O)c(NC(=O)c4ccc(O)c(CC=C(C)C)c4)c(=O)oc3c2Cl)OC1(C)C (stereo not given)	none
CCC(C)OC(=O)c1c(N)n(Cc2cccs2)c2nc3ccccc3nc12 (stereo not given)	none
CO[C@H]1CC=C2CCN3CCC4=C(CC(=O)OC4)[C@]23C1	none
CC1CCCN(C(=O)CCl)C1 (stereo not given)	GSTO1 counter 66 | GSTO1 confirm 84 | GSTO1 recomb ABPP inactive
CC(=O)c1cc(C(C)=O)c(C)[n+](C)c1C	none
O=C(NC1(C(F)(F)F)Oc2ccc(Cl)cc2O1)N1CCC2(CC1)OCCO2 (stereo not given)	GSTO1 counter 62 | GSTO1 confirm inactive
CC(C)(C)C(=O)OCC12CCC(O1)C1(C)C(=O)OCC21 (stereo not given)	none
CN(C)[C@@H]1C(=O)C(C(N)=O)=C(O)[C@@]2(O)C(=O)C3=C(O)c4c(O)cccc4[C@@](C)(O)C3[C@H](O)C12 (stereo not given in full)	GSTO1 counter 62 | GSTO1 confirm 66!
O=C(c1ccccc1)N1CCC2(CC1)OCCO2	none
CC(C)(C)OC(=O)c1c(N)n(Cc2ccco2)c2nc3ccccc3nc12	GSTO1 counter 56, PAD4 inh 19 | GSTO1 confirm inactive
O=C(CCl)NCC1CCCO1 (stereo not given)	GSTO1 counter 51 | GSTO1 confirm 65
Cc1ccc(C(O)P(=O)(Oc2ccccc2)Oc2ccccc2)cc1 (stereo not given)	none
O=c1[nH]c(O)c(N=Nc2ccc(S(=O)(=O)N3CCOCC3)cc2)c(=O)[nH]1	GSTO1 counter 38 | GSTO1 confirm 46
COc1c(/C=C2/C(=O)NC(=O)N(C)C2=O)c(CCN(C)C(=O)c2ccccc2)cc2c1OCO2	none
Cc1ccccc1NC(=O)CCl	GSTO1 counter 63 | GSTO1 confirm 78
COC(=O)C(O)(c1ccc(NC(=O)c2cccs2)cc1)C(F)(F)F (stereo not given)	none
CCN(CC)c1ccc(/C=C2/C(=O)NC(=O)N(CC3CCCO3)C2=O)cc1 (stereo not given)	GSTO1 counter 43 | GSTO1 confirm inactive
CN1CCC(=O)N(CCN=[N+]=[N-])CC1	none
CCOC(=O)C(O)(c1ccc(NC(=O)NC)cc1)C(F)(F)F (stereo not given)	none
c1ccc(-c2[nH]c(-c3ccccc3)[n+](CC3CO3)c2-c2ccccc2)cc1 (stereo not given)	GSTO1 counter 84 | GSTO1 confirm 84 | GSTO1 recomb ABPP inactive
COc1ccc2c(c1OC)C(=O)OC2c1c(O)n(C2CCCCC2)c(=O)[nH]c1=O (stereo not given)	none
CCOCN(C(=O)CCl)c1c(C)cccc1CC	GSTO1 counter 83 | GSTO1 confirm 92 | GSTO1 recomb ABPP inactive
Cc1nn(Cc2ccccc2)c(Cl)c1C(=O)OCC(=O)NCC1CCCO1 (stereo not given)	none

Screening data deposited in PubChem by The Scripps Research Institute Molecular Screening Center.
